The values below come from PubChem BioAssay.

The source made the active and inactive calls.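 The calls were made as follows, unless noted: active = NADPH fluorescence slope more negative than the mean of all samples by about 3 SD, 99.7% confidence; inactive = the rest.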

Experiment [1] can be described thus: inhibitors of TNFa-induced NFkB p65 translocation, primary screen, imaging, HUVEC, MLSMR starter and 10KST1 sets (AID 438;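 active = inhibition above 20% together with a positive visual image hit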;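 also: compound added about 3h40 before a 20 min TNFalpha stimulation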;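 as to inhibition: signal is the nuclear over cytoplasmic p65 intensity ratio per well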). The settings on record: HUVEC TNFa-induced p65 nuclear translocation; cell count: measured here: nuclei count (cytotoxicity indicator), at 2.08 µM; inhibition: at 2 µM, stronger effect = higher value, 0% TNFa-plus-vehicle, 100% no-TNFa wells.
Experiment [2] can be described thus: reduction of polyQ htt aggregates in cells – imaging, exon1htt(103Q)mCFP cells, high-content imaging, primary screen (AID 483;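 active = visual image review flags a hit and inhibition of aggregation exceeds 20%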;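 also: compound exposure lasted 3 days before fixation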;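 as to nuclei count: percent of the per-plate median nuclei count of sample wells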). The settings on record: exon1htt(103Q)mCFP cell line, aggregate imaging, at 2 µM; inhibition of aggregation: stronger effect = higher value; nuclei count: measured here: cell count, toxicity.
Experiment [3] can be described thus: endothelial E-selectin expression blockers – imaging, HUVEC, immunofluorescence, MLSMR starter and 10KST1 sets, primary screen (AID 487;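 active = visually confirmed hit in the image check and inhibition above 20%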;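 as to inhibition: signal is fraction of cell area covered by stained E-selectin grains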;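 as to nuclei count: 100% = median nuclei count of all wells on the same plate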). The note with it: HUVEC TNFalpha-induced E-selectin immunofluorescence imaging, at 2 µM; inhibition: stronger effect = higher value; nuclei count: measured here: cell number, toxicity.
In experiment [4] the target is Voltage-gated potassium channel subunit beta-2 (Rattus norvegicus) (UniProt P62483). As to the kind of experiment: inhibitors of rat Kvbeta2 reductase activity – biochemical, NADPH fluorescence, primary screen (AID 622;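 active = fluorescence slope higher than the sample average by over 3 SD, cut at about -0.22 in these data, passing the limit was not always enough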;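 also: slope of raw intensity against log time taken from 70 to 1610 s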). The note with it: recombinant KvBeta, 4-cyanobenzaldehyde reduction, at 10 µM, stronger effect = higher value.
Voltage-gated potassium channel subunit beta-2 (Rattus norvegicus), sequence (P62483 whole entry, looked up): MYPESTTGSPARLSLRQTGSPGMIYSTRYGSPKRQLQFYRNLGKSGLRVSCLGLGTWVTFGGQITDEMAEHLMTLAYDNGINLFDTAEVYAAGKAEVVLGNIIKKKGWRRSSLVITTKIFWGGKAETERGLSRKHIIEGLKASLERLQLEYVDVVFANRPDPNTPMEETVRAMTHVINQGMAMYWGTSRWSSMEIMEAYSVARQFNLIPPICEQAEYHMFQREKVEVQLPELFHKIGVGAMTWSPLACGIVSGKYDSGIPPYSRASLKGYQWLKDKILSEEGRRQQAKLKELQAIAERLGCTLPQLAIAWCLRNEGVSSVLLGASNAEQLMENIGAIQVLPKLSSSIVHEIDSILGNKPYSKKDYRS
Experiment [5] shares this target. As to the kind of experiment: enhancers of rat Kvbeta2 NADPH turnover – biochemical, NADPH fluorescence, primary screen (AID 623).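 Also: fluorescence intensity change per second fitted from 20 to 320 s.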 The note with it: Recombinant KvBeta, NADPH fluorescence decrease slope, 10 min; at 10 µM; stronger effect = lower value.
The target in experiment [6] is Alpha-2C adrenergic receptor (Homo sapiens) (UniProt P18825). As to the kind of experiment: compounds altering alpha2C-coupled GIRK flux – cell-based, HEK293 alpha2C/GIRK1/2, thallium flux, primary screen (AID 624;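 active = fluorescence slope after compound addition differing from the mean of all screened samples at 99.7% confidence, in either direction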;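 also: slope of fluorescence ratio to pre-addition baseline per second over 15 to 24 s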). The settings on record: thallium flux BTC fluorescence, at 10 µM, actives lie on both sides.
Alpha-2C adrenergic receptor (Homo sapiens), sequence (P18825 whole entry, looked up): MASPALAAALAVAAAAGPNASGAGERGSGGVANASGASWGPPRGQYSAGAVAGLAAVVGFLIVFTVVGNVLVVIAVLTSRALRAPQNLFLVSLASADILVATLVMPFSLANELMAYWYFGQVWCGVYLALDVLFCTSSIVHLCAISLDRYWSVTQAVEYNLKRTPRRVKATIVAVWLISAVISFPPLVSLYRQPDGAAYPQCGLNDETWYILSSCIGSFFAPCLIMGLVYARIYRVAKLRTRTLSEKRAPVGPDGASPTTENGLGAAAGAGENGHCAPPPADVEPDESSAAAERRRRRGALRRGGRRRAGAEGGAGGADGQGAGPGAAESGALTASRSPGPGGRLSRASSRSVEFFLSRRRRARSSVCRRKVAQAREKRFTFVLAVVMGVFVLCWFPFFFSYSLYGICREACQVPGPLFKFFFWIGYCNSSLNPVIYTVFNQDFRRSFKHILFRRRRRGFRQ
Experiment [7] is described as follows: blockers of RIG-like receptor reporter activation – cell-based, Sendai virus stimulus, luciferase, 10K MLSCN set, TLR/RLR signaling modifier project, primary screen (AID 602276;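 active = inhibition at or above 50% at 10 µM; inactive = inhibition below 50%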;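 also: firefly luciferase from ISG56 promoter only with Renilla not read in this screen; 0% = Sendai virus plus DMSO and 100% = medium plus DMSO without virus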). The note with it: HEK293 RL24 IRF3 luciferase reporter, at 10 µM, stronger effect = higher value. In general terms: Reporter assays use an easily measured gene product as a stand-in for the process of interest.

Experiment [8] in a line: TLR3 IRF3 reporter activation blockers – cell-based, poly I:C stimulus, luciferase, 10K MLSCN set, primary screen (AID 602277;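 active = inhibition of the reporter signal at or above 50%; inactive = inhibition below 50%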). The settings on record: HEK293-TLR3 RL24 IRF3 luciferase reporter, at 10 µM, stronger effect = higher value.

`CC(C)(C)c1ccc(C(=O)Nc2cnccn2)cc1`: the cell count in experiment [1] was found to be 351. In addition, the inhibition is 1.7% (inactive) in experiment [1], 11.6% (inactive) in experiment [3], -50.1% (inactive) in experiment [7] and -138% (inactive) in experiment [8]. In experiment [2], the inhibition of aggregation is 7.6% (inactive). Besides, the nuclei count worked out at 100% in experiment [2] and 108% in experiment [3]. Also, the fluorescence slope in experiment [4] was -0.379 (inactive). The NADPH fluorescence slope in experiment [5] was -6.5e-05 (inactive). Besides, the slope in experiment [6] was 0.0039 (inactive).
On to `CC(O)c1c(OCc2ccccc2)ncnc1OCc1ccccc1` (centres undefined), for which the cell count in experiment [1] was 426. In addition, the inhibition was 0.5% (inactive) in experiment [1], -36.1% (inactive) in experiment [3], 10.6% (inactive) in experiment [7] and 20.8% (inactive) in experiment [8]. Moreover, the inhibition of aggregation in experiment [2] is -7.1% (inactive). The nuclei count was found to be 65.7% in experiment [2] and 115% in experiment [3]. Moreover, the fluorescence slope in experiment [4] is -0.44 (inactive). For the same compound, the NADPH fluorescence slope in experiment [5] was -0.000123 (inactive). For the same compound, the slope in experiment [6] was 0.00502 (inactive).
On to `N#C/C(=C(/O)COC(=O)CCC1CCCCC1)c1nc2ccccc2[nH]1`, for which, in experiment [1], the cell count came to 317. The inhibition in experiment [1] was -3.4% (inactive); in experiment [3], -3.3% (inactive); in experiment [7] it was 16.8% (inactive); in experiment [8], 24.8% (inactive). Besides, the inhibition of aggregation in experiment [2] is -9.2% (inactive). Further, the results for the nuclei count in experiment [2] and in experiment [3] were 120% and 113%, respectively. Besides, the fluorescence slope in experiment [4] was -0.595 (inactive). Further, the NADPH fluorescence slope in experiment [5] is -3.2e-05 (inactive). The slope in experiment [6] was 0.0028 (inactive).
Take `Cc1ccccc1NC(=O)NCCCN1CCN(C2CCCCC2)CC1`: the cell count in experiment [1] stood at 411. Moreover, the inhibition in experiment [1] was -1.8% (inactive); in experiment [3] it was -119% (inactive); in experiment [7] it was 3.03% (inactive); in experiment [8], 13% (inactive). Moreover, the inhibition of aggregation in experiment [2] was 8.9% (inactive). Besides, the nuclei count in experiment [2] is 81.8%; in experiment [3] it was 108%. Also, the fluorescence slope in experiment [4] is -0.61 (inactive). The NADPH fluorescence slope in experiment [5] was 2.5e-06 (inactive). Further, the slope in experiment [6] was 0.00551 (inactive).
Consider `O=C(CCn1c(=S)[nH]c2cc3c(cc2c1=O)OCO3)N1CCN(C2CCCCC2)CC1`, for which, in experiment [1], the cell count stood at 473. Further, the inhibition in experiment [1] is 4.3% (inactive); in experiment [3], 28.2% (inactive); in experiment [7] it was 3.29% (inactive); in experiment [8] it was 33.1% (inactive). The inhibition of aggregation in experiment [2] is 4.1% (inactive). Besides, the nuclei count stood at 129% in experiment [2] and 85.3% in experiment [3]. Besides, the fluorescence slope in experiment [4] was -0.476 (inactive). Further, in experiment [5], the NADPH fluorescence slope is -9.8e-07 (inactive). In experiment [6], the slope was 0.00668 (inactive).
As to `COc1ccc(CCNc2nc(N3CCOCC3)nc(N3CCOCC3)n2)cc1OC`, the cell count in experiment [1] stood at 229. Besides, the inhibition in experiment [1] was 10.4% (inactive); in experiment [3] it was 15.6% (inactive); in experiment [7], 15.3% (inactive); in experiment [8], 10.3% (inactive). The inhibition of aggregation in experiment [2] is 14.9% (inactive). Further, the nuclei count turned out to be 66.5% in experiment [2] and 91.3% in experiment [3]. Besides, the fluorescence slope in experiment [4] was -0.515 (inactive). Besides, the NADPH fluorescence slope in experiment [5] was -3.3e-05 (inactive). Further, the slope in experiment [6] was 0.00378 (inactive).
Regarding `Cc1cc(C)n(S(=O)(=O)c2cc(C(=O)O)c(Cl)cc2Cl)n1`, in experiment [1], the cell count was determined as 432. The inhibition in experiment [1] was -0.5% (inactive); in experiment [3], -83.9% (inactive); in experiment [7], 13.3% (inactive); in experiment [8] it was 10.3% (inactive). For the same compound, the inhibition of aggregation in experiment [2] is -10.2% (inactive). For the same compound, the nuclei count stood at 110% in experiment [2] and 98.4% in experiment [3]. Moreover, the fluorescence slope in experiment [4] is -0.387 (inactive). Moreover, the NADPH fluorescence slope in experiment [5] was 4.4e-06 (inactive). In addition, the slope in experiment [6] is 0.00497 (inactive).
Regarding `CC(=O)c1cccc(N(CC(=O)N2CCCC2)S(C)(=O)=O)c1`, the cell count in experiment [1] was found to be 529. In addition, the inhibition in experiment [1] is -5.4% (inactive); in experiment [3], -11.1% (inactive); in experiment [7] it was 13.6% (inactive); in experiment [8], 20% (inactive). Besides, the inhibition of aggregation in experiment [2] is 14.6% (inactive). In addition, the nuclei count in experiment [2] came out at 88.4%; in experiment [3], 94.9%. Besides, in experiment [4], the fluorescence slope was -0.467 (inactive). Moreover, the NADPH fluorescence slope in experiment [5] was 2.1e-05 (inactive). In experiment [6], the slope is 0.00662 (inactive).
`O=C(NCc1ccco1)c1csc(Nc2ccccc2Cl)n1`: the cell count in experiment [1] was 484. Further, the inhibition is -6.2% (inactive) in experiment [1], -144% (inactive) in experiment [3], -50.5% (inactive) in experiment [7] and -12.9% (inactive) in experiment [8]. Further, the inhibition of aggregation in experiment [2] is -0.3% (inactive). In addition, the nuclei count in experiment [2] worked out at 118%; in experiment [3] it was 233%. The fluorescence slope in experiment [4] is -0.503 (inactive). The NADPH fluorescence slope in experiment [5] was -3.4e-05 (inactive). The slope in experiment [6] was 0.0062 (inactive).
Consider `COc1ccc(CNc2ccc(C(=O)O)cc2)cc1`, for which the cell count in experiment [1] turned out to be 511. Moreover, the inhibition was -28.3% (inactive) in experiment [1], -61% (inactive) in experiment [3], -4.3% (inactive) in experiment [7] and -15.8% (inactive) in experiment [8]. For the same compound, the inhibition of aggregation in experiment [2] was -17.2% (inactive). The nuclei count is 116% in experiment [2] and 107% in experiment [3]. Besides, the fluorescence slope in experiment [4] is -0.513 (inactive). The NADPH fluorescence slope in experiment [5] was -3.9e-05 (inactive). Besides, the slope in experiment [6] was 0.00575 (inactive).
For the compound `Cc1cc(Nc2ccccc2N2CCOCC2)n2ncnc2n1`, the cell count in experiment [1] is 226. The inhibition in experiment [1] was 2% (inactive); in experiment [3] it was -16.1% (inactive); in experiment [7], 21.9% (inactive); in experiment [8] it was 44.1% (inactive). Moreover, in experiment [2], the inhibition of aggregation is 13.7% (inactive). Moreover, the nuclei count in experiment [2] came to 89%; in experiment [3], 97%. Also, in experiment [4], the fluorescence slope was -0.588 (inactive). Besides, the NADPH fluorescence slope in experiment [5] was 7.3e-06 (inactive). Also, in experiment [6], the slope is 0.00567 (inactive).
In the case of `NC(=O)CSc1nnc(-c2cc3ccccc3o2)n1Cc1ccccc1`, the cell count in experiment [1] was determined as 426. Also, the inhibition in experiment [1] is 6.3% (inactive); in experiment [3] it was -33% (inactive); in experiment [7] it was 19.8% (inactive); in experiment [8], 18.4% (inactive). The inhibition of aggregation in experiment [2] was -2.8% (inactive). For the same compound, the nuclei count in experiment [2] turned out to be 101%; in experiment [3], 129%. In addition, in experiment [4], the fluorescence slope was -0.272 (inactive). Further, the NADPH fluorescence slope in experiment [5] was 1.6e-05 (inactive). The slope in experiment [6] is 0.003 (inactive).
In the case of `CCOC(=O)C1CCN(c2c(N3CCCC(C(=O)OCC)C3)c(=O)c2=O)CC1` (centres undefined), the cell count in experiment [1] came to 838. The inhibition in experiment [1] was 3.2% (inactive); in experiment [3], -138% (inactive); in experiment [7], -1.39% (inactive); in experiment [8], 19.7% (inactive). Besides, the inhibition of aggregation in experiment [2] was -6.4% (inactive). The nuclei count in experiment [2] turned out to be 101%; in experiment [3], 115%. In experiment [4], the fluorescence slope was -0.616 (inactive). Besides, the NADPH fluorescence slope in experiment [5] was 9.3e-06 (inactive). Also, the slope in experiment [6] is 0.0058 (inactive).
`O=C(CN1CCN(Cc2ccccc2)CC1)Nc1ccc(Cl)cn1`: the cell count in experiment [1] amounted to 615. Moreover, the inhibition was -12.7% (inactive) in experiment [1], -26% (inactive) in experiment [3], 17.4% (inactive) in experiment [7] and 29.5% (inactive) in experiment [8]. Moreover, the inhibition of aggregation in experiment [2] is 19.3% (inactive). For the same compound, the values for the nuclei count in experiment [2] and in experiment [3] were 81.8% and 92%, respectively. For the same compound, the fluorescence slope in experiment [4] was -0.502 (inactive). The NADPH fluorescence slope in experiment [5] was -2.1e-05 (inactive). For the same compound, the slope in experiment [6] was 0.00402 (inactive).

By inhibition is commonly meant the drop in the measured response relative to a control, in per cent.
